# Measured values taken from the supplement of paper PMC11732987, “Enantioselective OTUD7B fragment discovery through chemoproteomics screening and high-throughput optimisation” (Communications Chemistry, 2025).
# A number with no mark means an inactive call.
# Columns and labels:
# Assay in all cases: log2 ratio of Biotin-Ahx-Ub-VS probe labelling (fragment/DMSO); higher = less target engagement (more negative = stronger competition), active = hit call of the paper (q ≤ 0.05, log2 ratio ≤ -1)
# Details in all cases: compound concentration: 200 uM; treatment time: 3 h
# ALG13 = biological target: T1, ALG13 (UniProt Q9NP73)
# T1 sequence (whole entry): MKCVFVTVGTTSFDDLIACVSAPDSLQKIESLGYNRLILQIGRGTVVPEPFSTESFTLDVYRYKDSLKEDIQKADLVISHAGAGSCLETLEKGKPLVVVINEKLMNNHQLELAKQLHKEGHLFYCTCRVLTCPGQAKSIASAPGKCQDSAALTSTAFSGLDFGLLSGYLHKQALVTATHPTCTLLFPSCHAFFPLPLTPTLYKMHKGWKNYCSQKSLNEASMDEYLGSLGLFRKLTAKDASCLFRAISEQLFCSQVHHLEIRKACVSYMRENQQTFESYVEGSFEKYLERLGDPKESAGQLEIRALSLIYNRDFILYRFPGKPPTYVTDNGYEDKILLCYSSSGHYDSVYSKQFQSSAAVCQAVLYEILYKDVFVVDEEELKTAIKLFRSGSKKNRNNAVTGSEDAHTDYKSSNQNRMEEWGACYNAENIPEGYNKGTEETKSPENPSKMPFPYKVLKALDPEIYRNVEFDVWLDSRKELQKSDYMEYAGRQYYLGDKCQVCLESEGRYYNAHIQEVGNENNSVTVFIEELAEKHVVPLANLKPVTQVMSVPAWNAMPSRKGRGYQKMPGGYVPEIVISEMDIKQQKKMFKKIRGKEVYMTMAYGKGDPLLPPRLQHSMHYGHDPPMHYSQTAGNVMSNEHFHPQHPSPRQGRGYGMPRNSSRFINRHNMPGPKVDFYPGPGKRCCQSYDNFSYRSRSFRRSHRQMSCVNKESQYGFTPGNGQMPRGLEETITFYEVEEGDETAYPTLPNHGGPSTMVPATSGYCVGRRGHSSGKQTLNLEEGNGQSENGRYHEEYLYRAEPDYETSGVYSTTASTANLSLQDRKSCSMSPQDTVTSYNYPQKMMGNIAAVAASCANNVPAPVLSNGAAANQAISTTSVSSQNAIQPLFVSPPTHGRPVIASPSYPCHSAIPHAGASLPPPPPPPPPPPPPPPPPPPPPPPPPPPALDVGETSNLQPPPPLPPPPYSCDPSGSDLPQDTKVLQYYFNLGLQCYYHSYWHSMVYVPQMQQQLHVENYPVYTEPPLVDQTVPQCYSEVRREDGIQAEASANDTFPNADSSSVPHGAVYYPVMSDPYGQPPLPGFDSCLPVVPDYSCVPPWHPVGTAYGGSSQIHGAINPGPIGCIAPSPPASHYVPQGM
# Summary of the method: (§1)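 Triplicate samples of HEK293T lysate, 495 µg each, received fragment at 200 µM or vehicle for 3 h, followed by Biotin-Ahx-Ub-VS (0.5 µM final) for 1 h. After NeutrAvidin enrichment of labelled DUBs and LysC/trypsin digestion, peptides were run by diaPASEF LC-MS/MS. The values are average log2 fragment/vehicle ratios from global-median-normalised Spectronaut label-free quantities, tested by unpaired t-test on proteins having ≥2 unique peptides.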
# ATXN3 = ATXN3 (UniProt P54252)
# Chain of ATXN3 (P54252 whole entry): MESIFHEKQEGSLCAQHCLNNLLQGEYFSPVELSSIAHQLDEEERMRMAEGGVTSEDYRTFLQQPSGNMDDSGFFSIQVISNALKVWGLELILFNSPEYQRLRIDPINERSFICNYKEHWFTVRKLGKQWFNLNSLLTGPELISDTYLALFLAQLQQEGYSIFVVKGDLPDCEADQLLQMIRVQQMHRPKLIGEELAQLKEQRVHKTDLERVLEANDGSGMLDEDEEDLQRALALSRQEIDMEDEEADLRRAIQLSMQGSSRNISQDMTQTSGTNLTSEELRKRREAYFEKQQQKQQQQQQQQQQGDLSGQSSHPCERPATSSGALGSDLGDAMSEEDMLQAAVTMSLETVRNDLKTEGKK
# Summary of the method: as §1
# BAP1 = biological target: T2, BAP1 (UniProt Q92560)
# T2 sequence (whole entry): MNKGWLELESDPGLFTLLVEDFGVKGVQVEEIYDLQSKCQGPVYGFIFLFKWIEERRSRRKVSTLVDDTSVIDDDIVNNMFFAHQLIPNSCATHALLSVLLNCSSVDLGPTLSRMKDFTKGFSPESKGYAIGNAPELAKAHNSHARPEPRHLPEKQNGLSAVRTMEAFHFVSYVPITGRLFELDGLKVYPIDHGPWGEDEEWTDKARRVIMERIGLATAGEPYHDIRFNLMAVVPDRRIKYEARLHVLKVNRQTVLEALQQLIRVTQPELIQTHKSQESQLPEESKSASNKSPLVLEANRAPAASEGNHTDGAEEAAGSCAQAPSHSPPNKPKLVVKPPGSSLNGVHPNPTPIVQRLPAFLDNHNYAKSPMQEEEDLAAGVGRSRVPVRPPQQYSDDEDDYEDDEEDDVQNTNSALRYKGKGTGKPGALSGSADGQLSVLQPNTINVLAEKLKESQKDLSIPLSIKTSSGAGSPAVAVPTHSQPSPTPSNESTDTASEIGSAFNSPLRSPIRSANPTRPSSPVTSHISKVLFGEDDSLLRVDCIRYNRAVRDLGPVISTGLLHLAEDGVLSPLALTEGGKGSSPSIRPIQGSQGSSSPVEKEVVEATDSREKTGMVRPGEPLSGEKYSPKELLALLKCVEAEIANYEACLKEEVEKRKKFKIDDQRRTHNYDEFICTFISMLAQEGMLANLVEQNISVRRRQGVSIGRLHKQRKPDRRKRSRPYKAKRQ
# Summary of the method: as §1
# EIF3F = EIF3F (UniProt O00303)
# Chain of EIF3F (O00303 whole entry): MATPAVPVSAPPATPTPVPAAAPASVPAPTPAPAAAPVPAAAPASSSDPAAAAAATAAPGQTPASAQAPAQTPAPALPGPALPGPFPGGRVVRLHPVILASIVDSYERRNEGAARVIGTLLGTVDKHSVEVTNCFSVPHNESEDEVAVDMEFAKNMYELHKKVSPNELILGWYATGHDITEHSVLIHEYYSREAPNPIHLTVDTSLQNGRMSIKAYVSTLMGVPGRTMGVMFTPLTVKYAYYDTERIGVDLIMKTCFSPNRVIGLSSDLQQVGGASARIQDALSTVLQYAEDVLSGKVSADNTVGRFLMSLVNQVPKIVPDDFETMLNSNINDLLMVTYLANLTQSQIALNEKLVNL
# Summary of the method: as §1
# EIF3H = EIF3H (UniProt O15372)
# Chain of EIF3H (O15372 whole entry): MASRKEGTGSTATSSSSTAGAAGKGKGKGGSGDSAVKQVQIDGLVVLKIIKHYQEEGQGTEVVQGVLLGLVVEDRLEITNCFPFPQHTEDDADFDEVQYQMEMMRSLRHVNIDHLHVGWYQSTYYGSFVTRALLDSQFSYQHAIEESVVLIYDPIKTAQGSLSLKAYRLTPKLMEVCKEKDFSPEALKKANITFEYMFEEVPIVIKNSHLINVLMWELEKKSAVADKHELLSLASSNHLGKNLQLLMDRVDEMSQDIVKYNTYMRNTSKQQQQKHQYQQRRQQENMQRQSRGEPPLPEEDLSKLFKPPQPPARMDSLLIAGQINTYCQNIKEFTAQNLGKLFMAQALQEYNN
# Summary of the method: as §1
# FAM105A = biological target: T3, FAM105A (UniProt Q9NUU6)
# T3 sequence (whole entry): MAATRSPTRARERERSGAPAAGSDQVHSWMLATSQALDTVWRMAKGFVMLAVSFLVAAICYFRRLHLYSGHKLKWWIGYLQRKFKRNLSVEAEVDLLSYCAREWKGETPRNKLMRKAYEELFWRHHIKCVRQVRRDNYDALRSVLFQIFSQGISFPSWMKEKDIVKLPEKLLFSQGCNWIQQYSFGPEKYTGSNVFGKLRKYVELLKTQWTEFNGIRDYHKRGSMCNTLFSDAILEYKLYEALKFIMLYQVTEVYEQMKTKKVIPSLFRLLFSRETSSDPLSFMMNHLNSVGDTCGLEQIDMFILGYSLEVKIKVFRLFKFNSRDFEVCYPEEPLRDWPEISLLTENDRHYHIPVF
# Summary of the method: as §1
# OTUB1 = OTUB1 (UniProt Q96FW1)
# Chain of OTUB1 (Q96FW1 whole entry): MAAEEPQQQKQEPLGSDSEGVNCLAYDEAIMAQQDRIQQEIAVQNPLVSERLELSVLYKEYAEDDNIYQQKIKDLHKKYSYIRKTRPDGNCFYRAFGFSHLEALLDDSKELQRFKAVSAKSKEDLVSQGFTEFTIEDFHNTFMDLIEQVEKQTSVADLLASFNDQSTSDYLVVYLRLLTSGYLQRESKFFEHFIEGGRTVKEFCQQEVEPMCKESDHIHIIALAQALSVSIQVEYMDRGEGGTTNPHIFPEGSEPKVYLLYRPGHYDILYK
# Summary of the method: as §1
# OTUD4 = biological target: T4, OTUD4 (UniProt Q01804)
# T4 sequence (whole entry): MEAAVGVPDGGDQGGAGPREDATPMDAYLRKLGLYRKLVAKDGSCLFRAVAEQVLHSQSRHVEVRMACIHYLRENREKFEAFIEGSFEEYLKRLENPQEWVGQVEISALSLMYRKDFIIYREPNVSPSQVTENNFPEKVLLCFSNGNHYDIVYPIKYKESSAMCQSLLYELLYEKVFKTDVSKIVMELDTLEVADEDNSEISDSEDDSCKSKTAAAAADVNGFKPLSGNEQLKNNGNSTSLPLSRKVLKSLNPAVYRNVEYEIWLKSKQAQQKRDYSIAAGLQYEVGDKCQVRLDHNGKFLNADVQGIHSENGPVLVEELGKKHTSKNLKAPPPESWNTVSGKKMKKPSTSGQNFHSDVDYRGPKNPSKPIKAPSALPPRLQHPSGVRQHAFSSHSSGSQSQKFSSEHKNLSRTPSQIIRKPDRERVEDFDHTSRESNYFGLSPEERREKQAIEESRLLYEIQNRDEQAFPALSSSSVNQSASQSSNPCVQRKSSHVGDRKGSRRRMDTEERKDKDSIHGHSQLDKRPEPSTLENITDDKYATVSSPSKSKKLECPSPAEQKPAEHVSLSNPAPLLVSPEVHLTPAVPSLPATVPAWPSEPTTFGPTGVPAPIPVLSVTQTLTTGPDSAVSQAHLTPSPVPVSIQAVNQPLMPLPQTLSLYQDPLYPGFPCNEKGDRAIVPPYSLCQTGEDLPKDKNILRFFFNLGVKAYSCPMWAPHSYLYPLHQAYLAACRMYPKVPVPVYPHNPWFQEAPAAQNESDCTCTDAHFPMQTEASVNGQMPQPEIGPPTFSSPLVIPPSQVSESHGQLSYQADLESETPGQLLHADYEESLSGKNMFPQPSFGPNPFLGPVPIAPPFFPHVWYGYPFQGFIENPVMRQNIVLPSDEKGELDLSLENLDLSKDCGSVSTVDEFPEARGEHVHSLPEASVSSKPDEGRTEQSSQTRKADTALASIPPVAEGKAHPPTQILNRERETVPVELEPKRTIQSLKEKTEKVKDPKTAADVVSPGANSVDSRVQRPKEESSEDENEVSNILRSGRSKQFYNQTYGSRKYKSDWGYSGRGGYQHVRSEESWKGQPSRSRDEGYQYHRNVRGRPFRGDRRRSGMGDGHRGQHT
# Summary of the method: as §1
# OTUD5 = biological target: T5, OTUD5 (UniProt Q96G74)
# T5 sequence (whole entry): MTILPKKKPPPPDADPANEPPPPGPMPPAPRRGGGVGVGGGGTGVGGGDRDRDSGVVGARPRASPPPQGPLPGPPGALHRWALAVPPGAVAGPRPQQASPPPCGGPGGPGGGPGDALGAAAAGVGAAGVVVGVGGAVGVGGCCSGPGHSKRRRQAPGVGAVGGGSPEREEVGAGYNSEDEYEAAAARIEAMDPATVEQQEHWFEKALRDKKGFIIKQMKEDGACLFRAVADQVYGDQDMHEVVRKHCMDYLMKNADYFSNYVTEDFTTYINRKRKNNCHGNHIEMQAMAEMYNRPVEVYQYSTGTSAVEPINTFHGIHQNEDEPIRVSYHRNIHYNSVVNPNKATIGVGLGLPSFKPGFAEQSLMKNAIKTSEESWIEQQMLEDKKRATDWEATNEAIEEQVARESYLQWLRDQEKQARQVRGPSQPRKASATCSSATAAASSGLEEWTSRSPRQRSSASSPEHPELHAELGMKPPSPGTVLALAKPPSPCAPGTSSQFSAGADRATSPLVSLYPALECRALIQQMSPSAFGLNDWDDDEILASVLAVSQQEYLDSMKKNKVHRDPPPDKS
# Summary of the method: as §1
compound,measurement,setting,value
Cl.Cn1ncc2c1CC(NC(=O)CCl)CC2 (centres undefined),log2 ratio of Biotin-Ahx-Ub-VS probe labelling,ALG13,0.027
same,log2 ratio of Biotin-Ahx-Ub-VS probe labelling,ATXN3,-0.0274
same,log2 ratio of Biotin-Ahx-Ub-VS probe labelling,BAP1,-1.1 (active)
same,log2 ratio of Biotin-Ahx-Ub-VS probe labelling,EIF3F,-0.121
same,log2 ratio of Biotin-Ahx-Ub-VS probe labelling,EIF3H,-0.266
same,log2 ratio of Biotin-Ahx-Ub-VS probe labelling,FAM105A,0.307
same,log2 ratio of Biotin-Ahx-Ub-VS probe labelling,OTUB1,-0.112
same,log2 ratio of Biotin-Ahx-Ub-VS probe labelling,OTUD4,-0.464
same,log2 ratio of Biotin-Ahx-Ub-VS probe labelling,OTUD5,0.000518
